Assay outcomes: PubChem, National Center for Advancing Translational Sciences (NCATS)
TDP1 cell CPT = growth inhibition of DT40 Tdp1-/-;hTDP1 cells with camptothecin (screen for TDP1 inhibitors); 420,000 tested, 12% active; Potency, µM (top dose mostly 46.2 µM), for inactives: at the top dose activity change, negative = growth inhibition, most hits filed as inhibitors; chicken DT40 Tdp1-/-;hTDP1 cells + 20 nM CPT, ATP luminescence, 48 h; further: potency means the concentration at half of the fitted maximal effect; nearly all actives have a fitted effect of over 55% in size
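Chicken DT40 Tdp1-/- cells complemented with human TDP1, 400 cells/well, exposed to compounds plus 20 nM camptothecin for at least 48 h at 37 C; viability read as ATP content by CellTiter-Glo luminescence.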
IL1B secr inh = inflammasome signaling inhibition, IL-1 beta readout | THP-1 LPS/ATP IL-1B secretion, AlphaLISA, 16 h; active compounds read low | activity change, % at 57.5 µM | 360,000 tested, 4.7% active | AID 743279; in the data active means activity change below about -50%; inconclusive means mostly about -30% to -49%
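Secreted IL-1B measured by AlphaLISA bead assay after 16 h compound exposure of THP-1 cells; compounds (final up to 57.5 uM) added 1 h before LPS (250 ng/mL) and ATP (1.25 mM) stimulation; lower signal means less secretion.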
ELG1 repair inh = inhibitors of ELG1-dependent DNA repair in HEK293T cells; HEK293T ELG1-luciferase reporter, luminescence, 16 h; DNA damage induced by 5-fluorouridine; Potency, µM (doses to about 46.1 µM), for the others: top-dose activity change, negative = inhibition, actives largely listed as inhibitors; 330,000 tested, 2.3% active; AID 504467; further: potency means the concentration at half of the fitted maximal effect; nearly all actives have a fitted effect of over 55% in size
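Overnight (16 hr) co-exposure of 2,000 cells/well to 5-fluorouridine and compound at 37 °C preceded detection. Luciferase was quantified via ONE-Glo luminescence; loss of signal denotes inhibition.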
TDP1 block = blocks human tyrosyl-DNA phosphodiesterase 1; recombinant TDP1, AlphaScreen DNA substrate cleavage; 350,000 tested, 0.28% active; Potency, µM (highest dose often 130 µM), without a hit: at the highest dose activity change, negative = inhibition, most hits filed as inhibitors; further: potency means the concentration at half of the fitted maximal effect; nearly all actives have a fitted effect of over 40% in size
Target sequence (Q9NUW8 whole entry, looked up): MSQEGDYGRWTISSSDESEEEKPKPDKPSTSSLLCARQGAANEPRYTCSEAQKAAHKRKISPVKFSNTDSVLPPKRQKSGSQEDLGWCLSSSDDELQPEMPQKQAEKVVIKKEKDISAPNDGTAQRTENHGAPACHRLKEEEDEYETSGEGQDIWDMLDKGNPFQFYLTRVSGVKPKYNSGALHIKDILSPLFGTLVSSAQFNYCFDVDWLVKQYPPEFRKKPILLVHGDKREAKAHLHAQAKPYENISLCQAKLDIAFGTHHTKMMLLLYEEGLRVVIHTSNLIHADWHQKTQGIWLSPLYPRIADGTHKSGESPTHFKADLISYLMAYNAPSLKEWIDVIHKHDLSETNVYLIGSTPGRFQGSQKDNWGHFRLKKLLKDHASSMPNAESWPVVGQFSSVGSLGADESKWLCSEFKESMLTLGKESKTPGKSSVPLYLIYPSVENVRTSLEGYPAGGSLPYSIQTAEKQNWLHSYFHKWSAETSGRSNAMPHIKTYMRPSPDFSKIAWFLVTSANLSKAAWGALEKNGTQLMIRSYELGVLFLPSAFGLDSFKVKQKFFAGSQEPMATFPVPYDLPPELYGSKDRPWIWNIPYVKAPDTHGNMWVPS
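E. coli-derived human Tdp1, 1 nM final. Cpd preinc 15 min RT; substrate 15 nM final, 5 min RT; AS bead mix 10 ug/ml final, 10 min RT. Signal loss = tyrosine-FITC cleavage. No-enzyme wells = max signal.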
TDP1 cell noCPT = qHTS for Inhibitors of human tyrosyl-DNA phosphodiesterase 1 (TDP1): qHTS in cells in absence of CPT; DT40 Tdp1-/- hTDP1 cells, no CPT, ATP luminescence, 48 h; Potency, µM (top dose mostly 46.2 µM), for inactives: top-dose activity change, negative = growth inhibition, usual class: inhibitors; AID 686978, 2013; 420,000 tested, 15% active; further: potency means the concentration at half of the fitted maximal effect; nearly all actives have a fitted effect of over 55% in size
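Camptothecin absent (DMSO only). Human TDP1-complemented DT40 knockout cells, 400 cells/well, 37 °C for minimum 48 hr; ATP measured via CellTiter-Glo, 30 min dark incubation, luminescence.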
Giardia killer = kills Giardia lamblia; Giardia lamblia trophozoite viability; activity change, % at 7.66 µM, hits read low; 340,000 tested, 0.15% active; AID 540267; in the data active means activity change below about -80%; inconclusive means between about -30% and that limit;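 further: parasites exposed to compound for two days anaerobically before the ATP read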
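Trophozoites 100 cells/well + cpd; 48 hrs, 37 deg C, anaerobic. ATPLite 1-Step added, 15-30 min RT, luminescence read (ATP-based viability).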
Numbers without * were called inactive; u = inconclusive; x = no result shown; [ ] = another dose, or the depositor's remark. This is a sample that favours compounds with a hit; in the whole collection about 19% have one here. Unless noted, the call rests on the fitted dose curve; in most records, active means well fitted curve in the direction sought with a large enough effect; inconclusive means small, poorly fitted or top-dose-only effect, or another doubt; inactive means no such curve, though single readings can be large; an effect the other way counts as inactive or inconclusive. On the % scale 0 is the no-effect control and ±100 the full control effect.

SMILES | TDP1 cell CPT | IL1B secr inh | ELG1 repair inh | TDP1 block | TDP1 cell noCPT | Giardia killer
COc1ccccc1NS(=O)(=O)c1cccc(C(=O)N(C)Cc2cccs2)c1 | 23.1µM* | 16.4 | 4.5% | 1.3% | 23.1µM* | 17.4
CCOC(=O)c1c(N/N=C/c2cccnc2)n[nH]c1C | 13µM* | -16.5 | u | 1.2% | 13µM* | 28.9
Cc1cccc(Cn2c(=O)n3nc(-c4ccccc4)nc3c3ccccc32)c1 | 18.4µM* | x | x | 4.5% | 18.4µM* | x
Cc1cc(NC(=O)c2ccco2)ccc1NC(=O)c1ccco1 | u | -9.8 | u | 0.0% | u | 34.8
CC(C)=CC(=O)OCc1cc([N+](=O)[O-])cc2c1OCOC2 | -0.7% | -52.9* | u | 0.0% | -11.7% | 16.9
CCc1ccc(NC(=O)Cn2nnc(C(=O)NCc3ccc(C)cc3)c2N)cc1 | -1.8% | x | x | -1.1% | 6.4% | x
Cc1csc2nc(COc3ccc(NC(=O)c4ccccc4F)cc3)cc(=O)n12 | -4.6% | x | x | -6.4% | -20.3% | x
O=C(CCC1CCCC1)NNC(=O)c1ccc(F)cc1 | -0.7% | 7.2 | 30.0% | 2.1% | -3.7% | -2.2
CC(O)(c1ccccc1)[N+]1(CC(=O)c2ccccc2)C=CC=C1 (centres undefined) | -21.1% | x | x | x | -14.6% | x
CCn1c(CSc2nnc(-c3ccc4c(c3)OCO4)o2)nc2cc(S(=O)(=O)N(C)C)ccc21 | u | -27.9 | 14.6µM* | 6.6% | u | -9.9
Cc1ccc(-c2n[nH]c(Cc3ccccc3)n2)cc1 | u | -3.1 | u | -2.9% | u | -5.5
COc1cc2nc(SCc3cccc(Cl)c3)n3nc(CCn4nc(C)cc4C)nc3c2cc1OC | -3.7% | x | x | 0.0% | -10.9% | x
CCOC(=O)[C@]12CCC=C1N(Cc1ccc(Cl)cc1Cl)C(=O)[C@H](CC(=O)N1CCN(C(=O)c3ccco3)CC1)C2 | 16.4µM* | u | x | x | 16.4µM* | x
N/C(=N\OC(=O)c1ccccc1)C(C(=O)NOC(=O)c1ccccc1)C1CCCCC1 (centres undefined) | 25.9µM* | u | x | x | 18.4µM* | 6.5
C[C@H]1O[C@H](O[C@H]2[C@H](O)[C@@H](O)[C@@H](O[C@H]3[C@H](O)[C@@H](O)[C@H](O)O[C@@H]3CO)O[C@@H]2CO)[C@H](O)[C@@H](O)[C@@H]1N[C@H]1C=C(CO)[C@@H](O)[C@H](O)[C@H]1O | 9.0% | x | x | x | 10.9% | x
CNC(=S)N/N=C(\C)c1ccc2c(c1)OCCO2 | -2.5% | 13.0 | u | 5.1% | -4.4% | 9.7
Fc1ccc(OCc2nc3ccccc3s2)cc1 | 0.9% | 57.6 | u | -2.7% | u | -12.3
Cc1ccc(C)c(OCCCCN2CCNCC2)c1C | 14.6µM* | -13.2 | 7.0% | 6.5% | 6.51µM* | 9.0
Cc1ccc(S(=O)(=O)C2C(=O)N(C)C3(C)CC2c2ccccc2O3)cc1 (centres undefined) | -23.8% | 0.0 | -0.7% | 0.6% | 16.4µM* | -25.1
CCN1C(=O)[C@@H]2[C@@H](c3ccc(-c4cccc(Cl)c4)c(OC)c3)N3CCCC[C@@]3(C(=O)OC)[C@@H]2C1=O | u | -12.9 | -3.1% | -2.0% | 16.4µM* | 9.8
COCCSc1ccccc1C(=O)Nc1cc([N+](=O)[O-])ccc1OC | -1.3% | -14.5 | -5.0% | 2.4% | u | -3.5
O=C(Nc1ccccc1C(=O)NCCCN1CCOCC1)c1ccc(F)cc1 | -1.8% | u | 6.5% | 0.6% | 1.0% | 14.5
COC(=O)c1scc(-c2ccccc2)c1S(=O)(=O)Nc1ccc(C)c(Cl)c1 | u | x | x | 4.5% | u | x
Cc1ccc(CNC(=O)c2cc(-c3ccc(C)cc3)nc3n[nH]c(-c4ccc(F)cc4)c23)cc1 | 2.1% | x | x | 5.4% | -0.5% | x
CCN(CC)c1ccc(NC(=O)CCNS(=O)(=O)c2ccc3c(c2)CCC(=O)N3)c(C)c1 | u | 30.0 | -6.3% | 11.9% | 16.4µM* | 2.5
SMILES | TDP1 cell CPT | IL1B secr inh | ELG1 repair inh | TDP1 block | TDP1 cell noCPT | Giardia killer
Cc1cc(C)c(NC(=O)/C(C#N)=C/c2ccc(OCc3ccc(F)cc3)cc2)c(C)c1 | 2.59µM* | -2.2 | u | -2.6% | 6.51µM* | -11.5
CC1Cn2c(nc(=O)c3c2NCN(CCc2ccccc2)C3)S1 (centres undefined) | 3.7% | 11.0 | -14.5% | 0.0% | -17.0% | 11.8
c1coc(-c2cnc3ccccc3n2)c1 | 22.9% | -11.5 | x | x | -1.6% | x
CCOn1c(=O)c(-c2cccs2)[n+]([O-])c2ccccc21 | -10.5% | u | -4.7% | 4.7% | -9.0% | -10.8
c1coc(CSSCc2ccco2)c1 | u | 27.5 | -4.4% | 0.0%[56.1 µM] | u | 2.8
CCOC(=O)[C@@H](C)N(C(=O)OC(C)(C)C)S(=O)(=O)N(Cc1ccccc1)[C@H](C(=O)OC)C(C)C | 23.1µM* | 57.2 | x | x | u | 11.2
CC(C)(C)c1ccc(C(=O)N2CCCN(c3ccc([N+](=O)[O-])cn3)CC2)cc1 | u | 0.0 | u | 5.0% | 18.4µM* | -2.6
CC(C)N1C(=O)CCC1C(=O)NCc1ccc(F)cc1Cl (centres undefined) | -2.8% | -2.1 | -3.1% | x | 11.2% | 39.7
CCN1C(=O)[C@H]2[C@@H](c3ccc(-c4cccc(Cl)c4)cc3)N[C@@](C)(C(=O)OC)[C@H]2C1=O | 16.4µM* | -5.4 | u | -3.8% | 13µM* | 10.3
O=C(CCCc1cccs1)Nc1nc(-c2ccc(F)cc2)cs1 | u | -17.9 | 18.8% | 2.3% | 8.2µM* | 24.4
O=C1C2C3C=CC(C4CC34)C2C(=O)N1/N=C/c1ccc(-c2ccc(F)cc2[N+](=O)[O-])o1 (centres undefined) | u | u | u | 6.6% | 23.1µM* | -3.9
COc1ccc(C(OC(=O)c2cccs2)C(=O)NCC2CCCO2)cc1 (centres undefined) | 3.66µM* | -58.5* | 16.1% | 8.3% | -2.1% | 5.6
Cn1c(=O)c2c(nc(CN3CCOCC3)n2CC(=O)c2ccccc2)n(C)c1=O | -22.2% | 23.3 | x | x | u | 9.2
COc1ccc2c(c1)c(C(=O)N/N=C/c1ccccc1Cl)c(C)n2C | 20.6µM* | -18.8 | -16.4% | x | 8.2µM* | -5.3
Cc1cnc(C(=O)OCC(=O)Nc2ccccc2[N+](=O)[O-])cn1 | 1.9% | 18.4 | 0.0% | 0.3% | -2.9% | -29.1
N#Cc1ccc(C(C(=O)NCc2ccccc2)n2c(=O)c(-c3cc4ccccc4[nH]3)nc3ccccc32)cc1 (centres undefined) | 11.6µM* | 9.5 | x | x | 9.2µM* | x
